# According to PubChem BioAssay (NCATS):
# Records with an inconclusive call do not appear. A call without a number means that no potency is given here. Activity calls are given as the source filed them. Calls follow the shape of the dose curve; as a rule, active = well fitted curve in the direction sought with a large enough effect; inconclusive = small, poorly fitted or top-dose-only effect, or another doubt; inactive = no such curve, though single readings can be large; an effect the other way counts as inactive or inconclusive.
# How the values were obtained:
# [1] = P-glycoprotein substrates identified in KB-3-1 adenocarcinoma cell line, qHTS therapeutic library screen (AID 1346986); conditions: KB-3-1 parental cells viability, CellTiter-Glo, 72 h; series mostly up to 44.5 µM; also: nearly all actives have a fitted effect of over 60% in size
# How it was run: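 Resistance attributable to P-gp was assessed by comparing AC50 in KB-8-5-11 with parental KB-3-1 and by tariquidar reversal. Cells were exposed 72 h and viability read by CellTiter-Glo.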
# [2] = P-glycoprotein substrates identified in KB-8-5-11 adenocarcinoma cell line, qHTS therapeutic library screen (AID 1346987); conditions: KB-8-5-11 (P-gp overexpressing) viability, CellTiter-Glo, 72 h; series mostly up to 44.5 µM; also: nearly all actives have a fitted effect of over 65% in size
# How it was run: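 KB-8-5-11, a colchicine-selected P-gp-overexpressing KB-3-1 subline, was grown without colchicine for the assay. Cells were seeded at 500 cells/well, dosed in concentration-response and incubated 72 h at 37 degree C, 5% CO2. Viability was read by CellTiter-Glo luminescence.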
SMILES,Potency [1],Potency [2],outcome [1],outcome [2]
O=c1c2cccnc2n(-c2cccc([N+](=O)[O-])c2)c(=O)n1Cc1ccncc1,inactive,inactive,–,–
C[C@@H]1C[C@H](O)/C=C/[C@H](O)[C@@H](O)CC(=O)O1,inactive,inactive,–,–
CC(=O)O[C@@]1(C)C[C@@H](O)[C@]2(O)C=CO[C@@H](O[C@@H]3O[C@H](CO)[C@@H](O)[C@H](O)[C@H]3O)[C@@H]21,inactive,inactive,–,–
CC(=O)O[C@H]1CC[C@@]2(CI)C(=CC[C@@H]3[C@@H]2CC[C@]2(C)[C@@H]([C@H](C)CCCC(C)C)CC[C@@H]32)C1,–,–,inactive [at 9.29 µM],inactive [at 9.29 µM]
COC12CC3C(C(C)C1=CC(=O)O2)C(O)C(OC(C)=O)C1C(C)(C)C(OC(C)=O)CCC31C (centres undefined),inactive,inactive,–,–
CCCC(N[C@@H](C)C(=O)N1[C@H](C(=O)O)C[C@@H]2CCCC[C@@H]21)C(=O)OCC (some centres undefined),inactive,inactive,–,–
CC1CC(=O)C2=C(O1)OC1(C)CCC3C(C)(C)C=CC(=O)C3(C)C1C2 (centres undefined),inactive,inactive,–,–
CC(=O)OC[C@@]12[C@H](O)C[C@@H](C)[C@]3(C[C@@H](c4ccoc4)OC3=O)[C@H]1C[C@H](O)C[C@]21CO1,inactive,inactive,–,–
CC1CC(O)C2(C)C(C(=O)O)=CCCC2C1(C)CCc1ccoc1 (centres undefined),inactive,inactive,–,–
CC(C)C1=CCC(C)(O)C(OC2OC(CO)C(O)C(O)C2O)C1 (centres undefined),inactive,inactive,–,–
CC(=O)OC(CSC1CCC(=O)OC(C)CCC(=O)C1)C(=O)O (centres undefined),inactive,inactive,–,–
COC1=CC(=O)O[C@@H](/C=C/c2ccccc2)[C@@H]1O,inactive,inactive,–,–
